Compound activity from PubChem BioAssay.
Pf growth 96h = P. falciparum growth inhibition at 96 hour, primary screen for plastid delayed-death inhibitors | P. falciparum luciferase reporter growth, 96 h | Potency, µM (doses to about 28.7 µM), inactives show top-dose activity change, negative = inhibition, most hits filed as inhibitors | actives 6.9% (n = 320,000) | AID 504834; note: % is set by controls: 0 for no effect and ±100 for the full control effect
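Plates of compound plus infected erythrocytes (2% hematocrit, 0.05% parasitemia final) incubate 96 hours, 37 C, 5% CO2. Detection reagent added; reduced luminescence from the parasites' luciferase reporter flags inhibition.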
NS1 inh = blocks influenza NS1 protein function; Potency, µM (doses to about 46.1 µM), for the others: top-dose activity, positive = more growth; actives 0.4% (n = 270,000); calls by dose curve; note: actives are rising curves; nearly all actives have a fitted effect of over 50% in size
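Compounds were scored for reversing the slow growth caused by influenza A NS1 in S. cerevisiae, measured by optical density at 600 nm. Assay medium contained 2% galactose at pH 6.0; NS1-free yeast of the same strain were the positive control.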
AMA1-RON2 inh = AMA1-RON2 (P. falciparum) interaction inhibition; AlphaScreen AMA1-biotinylated RON2 peptide binding; actives 0.2% (n = 360,000); AID 720542; Potency, µM (doses to about 58.2 µM), for the others: at the top dose activity change, negative = inhibition, most hits filed as inhibitors;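 note: 0% = vehicle wells and -100% = peptide control; nearly all actives have a fitted effect of over 45% in size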
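AMA1 (3D7) with his tag at 25 nM final met compounds first, then biotinylated RON2 peptide at 25 nM; detection used donor plus acceptor beads, 10 µg/mL apiece, read by AlphaScreen after 30 min at room temperature.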
Pf growth 48h = inhibits P. falciparum growth in the first generation, 48 h | P. falciparum luciferase growth in erythrocytes, 48 h | Potency, µM (series often up to 28.7 µM), for inactives: top-dose activity change, negative = inhibition, usual class: inhibitors | actives 5.9% (n = 310,000); note: % is set by controls: 0 for no effect and ±100 for the full control effect
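A one-generation exposure of luciferase-tagged malaria parasites in RPMI 1640/Albumax erythrocyte culture, 37 C and 5% CO2. Inhibition is inferred from decreased luminescence after adding detection reagent.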
SARS PLP yeast = SARS-CoV PLP inhibition in yeast; S. cerevisiae expressing SARS-CoV PLpro, growth rescue; Potency, µM (titrated, usually from 32.9 µM), for the others: at the top dose activity, positive = growth rescue, hits mostly activators; actives 0.19% (n = 330,000); AID 485353; calls by dose curve; note: 0% is about no effect; nearly all actives have a fitted effect of over 55% in size
HCV inh = HCV inhibition. actives 3.4% (n = 340,000). AID 651820. Potency, µM (titrated, usually from 41.8 µM), without a hit: at the highest dose activity change, negative = inhibition, most hits filed as inhibitors. Huh7.5.1 HCVcc-Cre infection, luciferase reporter, 44 h; note: % is set by controls: 0 for no effect and ±100 for the full control effect
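Infectious HCVcc-Cre (~0.5 moi) was added to cells just after compound, with cells seeded 4 h earlier at 1,000 per well. Luciferase activity after 44 h culture reported infection; substrate was incubated 15 min at room temperature before reading.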
* hit, by the source's call; i = inactive; ? = inconclusive; / = no result shown; ! = a repeat was not active; [ ] = another dose, or the depositor's remark. Sampled rows, rich in hits. Any-hit rate of the full collection: about 12%. Unless noted, calls come from the whole dose curve; as a rule, active = well fitted curve in the direction sought with a large enough effect; inconclusive = small, poorly fitted or top-dose-only effect, or another doubt; inactive = no such curve, though single readings can be large; an effect the other way counts as inactive or inconclusive. Potency is the fitted concentration of half-maximal effect.

SMILES	Pf growth 96h	NS1 inh	AMA1-RON2 inh	Pf growth 48h	SARS PLP yeast	HCV inh
BrC(/C=N/Nc1nc(N2CCOCC2)nc(N2CCOCC2)n1)=C/c1ccccc1	0%	-17%	0%	12µM*	-20%	-17%
COc1ccc(C(CNC(=O)c2cccc(NS(=O)(=O)c3ccc(C)c(F)c3)c2)N(C)C)cc1 (stereo unspecified)	12µM*	/	94%	?	-5%	?
CC(O)c1ccc(Oc2cnccn2)cc1 (stereo unspecified)	41%	4%	4%	-1%	1%	19%
O=C(N/N=C/c1cc([N+](=O)[O-])ccc1O)NC12CC3CC(CC(C3)C1)C2	3.3µM*	-1%	71%	-67%	?	7%
O=C(Nc1ccccc1)OC1CCCCc2cccnc21 (stereo unspecified)	6%	-1%	-4%	7%	1%	1%
COc1cc(/C=N/NC(=O)C2c3ccccc3Oc3ccccc32)ccc1O	13µM*	3%	10%	?	5%	-18%
COc1ccc2o/c(=N/NC(=S)Nc3ccccc3)c(C(N)=O)cc2c1	60%	2%	/	23%	-9%	19%
C=CCOc1ccc(C(=O)Nc2ccc(OCC)cc2)cc1	4.1µM*	4%	-12%	0%	0%	-17%
CCC(=O)NC(c1ccccc1)c1c(O)ccc2ccccc12 (stereo unspecified)	?	-2%	-5%	9.3µM*	-4%	-6%
CCN1CCc2c(OCc3ccc(C)cc3)cccc2C1=O	-18%	/	-5%	-12%	-5%	6%
Cc1cccn2c(NCc3ccc4c(c3)OCO4)c(-c3ccc(O)cc3)nc12	i	/	-1%	4.1µM*	-1%	-24%
NS(=O)(=O)c1ccc(CNC(=S)NCc2ccc(F)cc2)cc1	10µM*	-2%	17%	37%	5%	12%
CCOC(=O)O[C@@H](C)OC(=O)[C@@H]1N2C(=O)[C@@H](NC(=O)[C@@H](N)c3ccccc3)[C@H]2SC1(C)C	7%[12.8 µM]	/	/	-2%[12.8 µM]	/	/
Cc1ccc(S(=O)(=O)NNC(=O)c2ccncc2)cc1	?	6%	-3%	13%	24%	11%
Oc1c(Cl)cc(Cl)c2cccnc12	4.3µM*!	/	-53%	8.5µM*	-22%	-21%
CC(=O)c1c(C)[nH]c(C(=O)Nc2nc(-c3ccc(-c4ccccc4)cc3)cs2)c1C	7.4µM*	0%	-2%	8.3µM*	10%	?
COc1cccc(Oc2ccc3nnc(C(F)(F)F)n3n2)c1	57%	/	6%	382%	-5%	?
O=C(O)CCNc1nc(-c2ccccc2)nc2ccccc12	0%	-5%	-4%	-2%	-1%	?
COc1ccc2nc(SC(C(=O)c3ccccc3)c3ccccc3)nc(C)c2c1 (stereo unspecified)	13µM*	?	-19%	?	11%	?
CN1CCN(C(=O)c2cc(C(C)(C)C)cc(C(C)(C)C)c2)CC1	40%	5%	11%	-19%	0%	-17%
CCOC(=O)N1CCN(C(=O)CN(Cc2ccc(Cl)cc2)S(C)(=O)=O)CC1	1%	-3%	10%	-6%	-2%	5%
COc1ccc(C)cc1NC(=O)C1CCCN1C(=O)OCc1ccccc1 (stereo unspecified)	?	-12%	-1%	10µM*	0%	-10%
COc1ccc2[nH]c3c(=O)n4c(nc3c2c1)SCC4	10µM*	/	-5%	30%	-2%	11%
CCN(CC)C(=O)CSc1nnc([C@@H](N)C(C)C)o1	36%	0%	15%	-3%	2%	-7%
N#C/C(=C\c1ccccc1)c1ccccn1	60%	-32%	17%	48%	-6%	9%
SMILES	Pf growth 96h	NS1 inh	AMA1-RON2 inh	Pf growth 48h	SARS PLP yeast	HCV inh
O=S(=O)(Nc1ccc2c(c1)OCO2)c1ccccc1	/	3%	6%	-3%	9%	3%
N#Cc1c(N)nc(SCc2ccncc2)c(C#N)c1-c1cccs1	?	1%	-2%	?	-4%	0.56µM*
Cc1ccc(C(=O)Nc2ncccc2O)cc1S(=O)(=O)N1CCCCC1	?	/	36%	?	8%	2%
O=C(NCC(=O)N(CCc1ccccc1)C(C(=O)NC1CCCCC1)c1ccncc1)c1ccco1 (stereo unspecified)	11%	-16%	-7%	?	27%	1%
COc1ccccc1Oc1nc2c(c(=O)n(Cc3ccccc3F)c(=O)n2C)n1C	15µM*	-35%	4%	-25%	-5%	?
CCOC(=O)N1CCC(N2CCCC(CO)(Cc3cccc(OC)c3)C2)CC1 (stereo unspecified)	3.3µM*	5%	-9%	?	-1%	-2%
Cc1c(C(=O)NCc2ccccc2)oc2ccc(S(=O)(=O)N3CCCC3)cc12	?	-10%	2%	/	4%	3%
O=C(Cn1c2c(c(-c3ccccc3Cl)cc1=O)CCC2)NCCCN1CCOCC1	-2%	-3%	-5%	3%	-3%	15%
OC(CN1CCN(c2ccc(F)cc2)CC1)c1ccc(Cl)cc1 (stereo unspecified)	13µM*	1%	-1%	/	0%	-6%
CCOC(=O)Cc1csc(NC(=O)/C=C/c2ccc(Cl)cc2)n1	?	3%	-2%	52%	0%	11µM*
CS(=O)(=O)c1ccc(NC(=O)c2ccc3c(c2)S(=O)(=O)N=C2CCCCCN23)cc1	?	/	-9%	?	6%	-8%
O=[N+]([O-])c1ccccc1Nc1ccccc1	13%	-5%	10µM*	2%	0%	-5%
O=c1[nH]cn[nH]1	0%	2%	7%	62%	1%	0.56µM*
CCN(CC)S(=O)(=O)c1ccc(N2CCCC2)c(NC(=O)c2nn(C)c(=O)c3ccccc23)c1	13µM*	/	-6%	13µM*	-12%	?
